# Earlier results, collected in PubChem BioAssay AID977611.
# Out of some 3,900 compounds screened, about 3,900 (100%) were called active. No cut-off is given here; in the data, nearly all actives have Kd up to about 4200 µM. So high a share suggests a set chosen from earlier hits. The list shows a part of the results. *1 amine or outer side, *2 acyl side, *3 side chain or, on linkers, in order; H or OH if unused. Where a SMILES comes first, the peptide text is derived from it. Bridges are numbered along the chain shown (N, C = ends). Side-chain parts run from the residue outwards. [ ]: non-standard residue; d: D form. X1 = CC(C)C[C@@H](C(=O)[*:2])N(C[C@H](Cc1ccccc1)N[*:3])[*:1]; Orn(CH(NH2)2) = NC(N)NCCC[C@H](N)C(=O)O; S5 = C=CCCC[C@](C)(N)C(=O)O
# Assay: PubChem AID 977611
# Settings: PDB protein-ligand complexes, literature Kd
compound,measurement,setting,value
C[C@H](CC(=O)O)c1n[nH]c2nc(N)[nH]c(=O)c2c1=O,Kd,"protein: Dihydropteroate Synthase, PDB entry 4d8z",0.51 µM (active)
C[C@@H](C(=O)O)c1n[nH]c2nc(N)[nH]c(=O)c2c1=O,Kd,"protein: Dihydropteroate Synthase, PDB entry 4daf",0.076 µM (active)
COc1ccccc1[C@@H](Br)[C@H](NC(=O)c1ccc([N+](=O)[O-])cc1)C(=O)N1CCCCC1,Kd,"protein: Capsid protein, PDB entry 4g93",300 µM (active)
Nc1ncnc2c1ncn2[C@@H]1O[C@H](COP(O)O)[C@@H](O)[C@H]1O,Kd,PDB entry 4qsk,8 µM (active)
C[C@@H](Oc1ccc(Oc2ncc(C(F)(F)F)cc2Cl)cc1)C(=O)O,Kd,"protein: carboxyltransferase subunit of ACC (AccD6), PDB entry 4g2r",35.8 µM (active)
OC(Cc1cccc(-c2cccc3c2oc2ccccc23)c1)([P+](O)(O)O)[P+](O)(O)O,Kd,"protein: Diterpene synthase Rv3378c, PDB entry 3wqm",0.56 µM (active)
CN1CCN(c2cccc(CN)c2)CC1,Kd,"protein: CATIONIC TRYPSIN, PDB entry 4abg",271 µM (active)
"CC(C)C[C@@H]1NC(=O)[C@H](C)NC(=O)[C@@H]2CSSC[C@H](NC(=O)CN)C(=O)N[C@@H](CSSC[C@@H](C(=O)O)NC(=O)[C@H](Cc3ccc(O)cc3)NC(=O)[C@H](CCCCN)NC(=O)[C@@H]3CCCN3C(=O)[C@H](CC(N)=O)NC(=O)[C@H](CC(N)=O)NC1=O)C(=O)N[C@@H](CO)C(=O)N[C@@H](CC(C)C)C(=O)N1CCC[C@H]1C(=O)N1CCC[C@H]1C(=O)N2 (H-GCCSLPPCALNNPKYC-OH; disulfide 2-8, 3-16)",Kd,"protein: nicotinic acetylcholine receptor homolog AChBP(?7-nAChR), PDB entry 2br8",0.0326 µM (active)
Cc1ccc(C(=O)Nc2ccc(S(O)(O)O)c3cc(S(O)(O)O)cc(S(O)(O)O)c23)cc1N,Kd,"protein: Nucleocapsid protein, PDB entry 4j4v",0.44 µM (active)
NCCc1c[nH]c2ccccc12,Kd,"protein: Biogenic amine-binding protein, PDB entry 4ge1",0.37 µM (active)
Cc1[nH]c2ccccc2c1CC(=O)N[C@@H](Cc1ccccc1)C(=O)N(C)c1ccccc1,Kd,"protein: CAPSID PROTEIN P24 CA Hexamer, PDB entry 4qnb",0.26 µM (active)
same,Kd,"protein: Capsid protein p24, PDB entry 4u0e",0.12 µM (active)
CC(C)C[C@H](NC[C@H](Cc1ccccc1)NC(=O)[C@H](CC(N)=O)NC(=O)CNC(=O)[C@@H]1CCCN1C(=O)[C@@H](N)CCCNC(N)N)C(=O)N[C@@H](CCC(N)=O)C(=O)N[C@@H](CO)C(=O)N[C@@H](CCCNC(N)N)C(=O)N1CCC[C@H]1C(N)=O (H-[X1]([Asn-Gly-Pro-Orn(CH(NH2)2)])QS[Orn(CH(NH2)2)]P-NH2),Kd,"protein: PR(HIV-1 protease) with the V82A mutation (PRV82A), PDB entry 2aof",28.2 µM (active)
same,Kd,"protein: wild-type PR(HIV-1 protease), PDB entry 2aoi",96.7 µM (active)
CC(C)C[C@H](NC(=O)[C@@H](NC(=O)[C@@H]1CCCN1)C(C)C)C(=O)N[C@@H](Cc1ccccc1)C(=O)N1CCC[C@H]1C(=O)NCC(=O)N[C@@H](CCC(N)=O)C(=O)N1CCC[C@H]1C(=O)N[C@@H](Cc1ccccc1)C(=O)NCC(=O)N[C@@H](CCC(N)=O)C(=O)N1CCC[C@H]1C(=O)N1CCC[C@H]1C(=O)O (H-PVLFPGQPFGQPP-OH),Kd,"protein: CAPSID PROTEIN P24 CA Hexamer, PDB entry 4wym",99.8 µM (active)
H-PVLFPGAPFGQPPA-OH,Kd,"protein: Capsid protein p24, PDB entry 4u0b",50 µM (active)
H-PVLFPGQPFGQPPA-OH,Kd,"protein: Capsid protein p24, PDB entry 4u0a",50 µM (active)
COC(=O)C[C@@H]1N=C(c2ccc(Cl)cc2)c2c(sc(C)c2C)-n2c(C)nnc21,Kd,"protein: Bromodomain-containing protein 4, PDB entry 4f3i",0.0361 µM (active)
NC1NC(=O)c2ncn([C@@H]3O[C@H](CO[P+](O)(O)O[C@H]4[C@@H](O)[C@H](n5cnc6c5NC(N)NC6=O)O[C@@H]4COP(O)O)[C@@H](OP(O)O)[C@H]3O)c2N1 (stereo not given in full),Kd,"protein: Simian 11 rotavirus (serotype 3 / strain SA11-Ramig), PDB entry 4g0a",0.0253 µM (active)
C[C@H]1OC(c2cccc(O)c2O)=N[C@@H]1C(=O)N(CCCNC(=O)c1cccc(O)c1O)CCCNC(=O)c1cccc(O)c1O,Kd,"protein: Neutrophil gelatinase-associated lipocalin, PDB entry 4k19",0.0044 µM (active)
H-TFKKTN-OH,Kd,"protein: Coatomer subunit beta', PDB entry 4j86",171 µM (active)
H-EDMFAKLKDKFFNEINK-OH,Kd,PDB entry 2nm1,0.034 µM (active)
H-ITFEDLLDYYGP-OH,Kd,"protein: HIV-1 Capsid Protein(L211S), PDB entry 3ds4",64.5 µM (active)
same,Kd,"protein: HIV-1 Capsid Protein(N183A), PDB entry 3ds0",14.9 µM (active)
same,Kd,"protein: HIV-1 Capsid Protein(Y169A), PDB entry 3ds3",6 µM (active)
CC(C)C[C@H](NC(=O)[C@@H](NC(=O)[C@H](CCC(=O)O)NC(=O)[C@@H](N)Cc1ccc(O)cc1)[C@@H](C)O)C(=O)N[C@@H](CO[P+](O)(O)O)C(=O)N[C@@H](CC(=O)O)C(=O)N[C@@H](CO[P+](O)(O)O)C(=O)N[C@@H](CCC(=O)O)C(=O)O,Kd,"protein: Msx2-interacting protein, PDB entry 2rt5",0.19 µM (active)
CC[C@H](C)[C@H](N)C(=O)N[C@H](C(=O)N[C@@H](Cc1ccccc1)C(=O)N[C@@]1(C)CCC/C=C\CCC[C@@](C)(C(=O)N[C@@H](Cc2ccc(O)cc2)C(=O)N[C@@H](Cc2ccc(O)cc2)C(=O)NCC(=O)N[C@@H](CCCCN)C(=O)N[C@@H](CCCCN)C(=O)N[C@@H](CCCCN)C(=O)O)NC(=O)[C@H](CC(C)C)NC(=O)[C@H](CC(C)C)NC(=O)[C@H](CC(=O)O)NC1=O)[C@@H](C)O (H-ITF[S5]DLL[S5]YYGKKK-OH; staple (Z) 4-8),Kd,"protein: Capsid protein p24(W184A, M185A), PDB entry 2l6e",1 µM (active)
H-ITYDKGIQTDQ-OH,Kd,"protein: Dynein light chain 1, cytoplasmic, PDB entry 4ht6",0.62 µM (active)
CC(C)C[C@H](NC(=O)[C@H](CCCCN)NC(=O)[C@H](CC(C)C)NC(=O)[C@@H](NC(=O)[C@H](CC(N)=O)NC(=O)[C@H](CCC(N)=O)NC(=O)[C@H](CCCCN)NC(=O)[C@@H](NC(=O)[C@H](Cc1ccc(O)cc1)NC(=O)[C@H](CCCCN)NC(=O)[C@@H]1CCCN1)C(C)C)[C@@H](C)O)C(=O)N[C@@H](C)C(=O)N[C@H](C(=O)O)[C@@H](C)O,Kd,"protein: SEC3 wt, PDB entry 1jwm",270 µM (active)
CC[C@H](C)[C@H](N)C(=O)N[C@H](C(=O)N[C@@H](Cc1ccccc1)C(=O)N[C@@H](CCC(=O)O)C(=O)N[C@@H](CC(=O)O)C(=O)N[C@@H](CC(C)C)C(=O)N[C@@H](CC(C)C)C(=O)N[C@@H](CC(=O)O)C(=O)N[C@@H](Cc1ccc(O)cc1)C(=O)N[C@@H](Cc1ccc(O)cc1)C(=O)NCC=O)[C@@H](C)O (H-ITFEDLLDYYG-aldehyde),Kd,"protein: HIV-1 Capsid Protein(E187A), PDB entry 3ds1",2 µM (active)
